Laboratory results published in PubChem BioAssay (NCATS).
Inconclusive results are not listed. The source made the active and inactive calls. Unless noted, calls come from the whole dose curve; as a rule, active = well fitted curve in the direction sought with a large enough effect; inconclusive = small, poorly fitted or top-dose-only effect, or another doubt; inactive = no such curve, though single readings can be large; an effect the other way counts as inactive or inconclusive.

Legend:
[1] = Cell Viability - Renal Proximal Tubule (AID 545);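 note: 0% = DMSO only and -100% = 100 µM tamoxifen; nearly all actives have a fitted effect of over 40% in size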
In short: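 Luminescent ATP signal (CellTiter-Glo) served as the viability read-out after 40 hr compound exposure of freshly isolated rat proximal tubule cells at 37 °C. Concentration-dependent ATP loss was fitted with the Hill equation to give AC50.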

[2] = Cellular Toxicity (caspase-3) HepG2 (AID 654);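 note: cells exposed to compound for 16 hours before reading; 0% = DMSO alone and 100% = caspase signal from 100 µM tamoxifen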
In short: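 Concentration-response AC50 values reflect caspase-3/7 induction in HepG2 cells after 16 hours of compound exposure, quantified by luminescence from liberated aminoluciferin and referenced to 100 uM tamoxifen as full stimulation.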

[3] = Cellular Toxicity (caspase-3) SK-N-SH (AID 661);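 note: 0% = DMSO basal and 100% = 10 µM staurosporine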
In short: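 Apoptosis readout in SK-N-SH neuroblastoma: Caspase-Glo 3/7 luminescence following 16 hr treatment in complete culture medium. Normalization used DMSO and 10 uM staurosporine controls.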

[4] = biological target: Cytochrome P450 3A4 (Homo sapiens) (UniProt P08684); test: qHTS Assay for Inhibitors and Substrates of Cytochrome P450 3A4 (AID 884); note: series mostly up to about 57 µM; % is set by controls: 0 for no effect and ±100 for the full control effect; nearly all actives have a fitted effect of over 50% in size
In short: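 Luminescent readout of luciferin produced by CYP3A4 (20 nM) dealkylation of Luciferin-PPXE, 25 uM (its KM). NADPH-driven reaction ran 60 min at RT after 10 min compound preincubation; data scaled to 57 uM ketoconazole as 100% inhibition.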

[5] = Cell Viability - LYMP2-004 (AID 966);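 note: cells exposed to compound for 24 h; plate controls were DMSO only for no effect and tetraoctylammonium bromide control for full effect; nearly all actives have a fitted effect of over 65% in size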
In short: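 Viable-cell number estimated from ATP luminescence (CellTiter-Glo) in 2500 human lymphoblastoid cells/well after 24 hr at 37 C with compound. AC50 fitted to the standard Hill equation.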

[6] = Cell Viability - LYMP2-015 (AID 971);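 note: cells exposed to compound for 24 h; 0% = DMSO only and full effect = 92 µM tetraoctylammonium bromide; nearly all actives have a fitted effect of over 55% in size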
In short: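 AC50 values reflect Hill-model fits of ATP-based luminescence (CellTiter-Glo) from a human lymphoblastoid line, 2500 cells/well, treated 24 hr at 37 C.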

[7] = Cell Viability - LYMP2-010 (AID 981);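 note: cells exposed to compound for 24 hours at 37 °C; nearly all actives have a fitted effect of over 55% in size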; note: potency is the fitted concentration of half-maximal effect
In short: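 This 24 hr viability screen uses LYMP2-010 lymphoblastoid cells, quantifies ATP via luciferase luminescence, and derives AC50 from Hill fits of qHTS concentration-response data.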

[8] = Cell Viability - LYMP2-012 (AID 982);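 note: cellular ATP by luciferase luminescence where a drop means cytotoxicity; cells exposed to compound for one day before reading; 0% = DMSO only and full loss = 92 µM tetraoctylammonium bromide; nearly all actives have a fitted effect of over 55% in size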
[9] = Cell Viability - LYMP2-018 (AID 985);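 note: plate controls were DMSO only for no effect and tetraoctylammonium bromide at 92 µM for full effect; nearly all actives have a fitted effect of over 50% in size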
In short: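 In this qHTS viability assay, cells are treated for 24 hr and cellular ATP is quantified by luciferase-based luminescence, with tetraoctylammonium bromide as positive control.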

[10] = Cell Viability - LYMP2-020 (AID 986);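 note: series mostly up to about 92 µM; cells exposed to compound for 24 h at 37 °C; plate controls were DMSO only for no effect and tetraoctylammonium bromide at 92 µM for full effect; nearly all actives have a fitted effect of over 55% in size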
In short: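 Cells at 2500 per well receive a 24 hr compound exposure at 37 C. Viability is measured as ATP-dependent luciferase luminescence, with AC50 modeled from qHTS concentration-response curves.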

[11] = qHTS assay for small molecule agonists of retinoid X receptor alpha signaling (AID 588544; calls by dose curve;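 for activation: 0% = DMSO basal wells and 100% = reference agonist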); settings: HEK293T RXRa-UAS-bla, beta-lactamase reporter, 18 h; 530 nm emission
[12] = biological target: Retinoic acid receptor RXR-alpha (Homo sapiens) (UniProt P19793); test: as above
[13] = qHTS assay for small molecule antagonists of retinoid X receptor alpha signaling (AID 588546; active = well fitted inhibition curve with a large enough effect in the signal ratio, with a control signal flat, not every such curve was filed as active; the % refers to the signal ratio;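 note: cells stimulated with 9-cis-retinoic acid as agonist; % is set by controls: 0 for no effect and ±100 for the full control effect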); settings: HEK293T RXRa-UAS-bla, beta-lactamase ratio, antagonist mode; measured here: W530 green channel, cytotoxicity proxy
In short: (§1)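 Beta-lactamase reporter inhibition, read as CCF4 fluorescence ratio (ex 405, em 460/530 nm) after 2 h at RT. HEK293T UAS-bla cells, 2500/well, were stimulated with 9-cis-RA at 500 or 100 nM final alongside test compound for 18 h at 37 C.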

[14] = biological target: Retinoic acid receptor RXR-alpha (Homo sapiens) (UniProt P19793); test: as above; settings: HEK293T RXRa-UAS-bla, beta-lactamase ratio, antagonist mode
In short: as §1

[15] = biological target: Voltage-gated inwardly rectifying potassium channel KCNH2 (Homo sapiens) (UniProt Q12809); test: qHTS Assay for Small Molecule Inhibitors of the Human hERG Channel Activity (AID 588834);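 note: top concentration of the series differs between compounds; % is set by controls: 0 for no effect and ±100 for the full control effect; lower thallium flux fluorescence means stronger hERG block; nearly all actives have a fitted effect of over 50% in size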
In short: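 Step 1: BacMam hERG transduction of U2OS, 4 hrs RT. Step 2: overnight 37 °C, plate 2000 cells/well, 4 hr. Step 3: FluxOR load, compound 10 min, stimulate, read fluorescence.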

[16] = biological target: Nuclear receptor ROR-gamma (Homo sapiens) (UniProt P51449); test: qHTS assay for small molecule antagonists of the retinoid-related orphan receptor gamma (ROR-gamma) signaling pathway (AID 651802);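 note: CHO cells with doxycycline-induced ROR-gamma expression; luciferase reporter luminescence driven by ROR response element; series mostly up to about 92 µM; % is set by controls: 0 for no effect and ±100 for the full control effect; nearly all actives have a fitted effect of over 60% in size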
In short: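 Doxycycline-induced reporter activity in engineered CHO cells (TET-inducible ROR, RORE-LUC) was measured by luminescence after 16hr compound exposure at 37C.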

[17] = qHTS assay for cell viability of the p53RE-bla HCT-116 cell line (AID 743292)
In short: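 After plating at 4,000 cells per well and a 5 h rest at 37 C, HCT-116 cells carrying p53RE-bla received test chemicals in DMSO. Sixteen hours later at 37 C, CellTiter-Glo was added and luminescence recorded following 30 min at room temperature.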

[18] = Cell Viability - SK-N-SH (AID 435; calls by dose curve;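 note: potency is the fitted concentration of half-maximal effect; compound exposure lasted 40 h at 37 °C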); settings: SK-N-SH neuroblastoma cell viability qHTS
In short: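 Luminescent ATP signal served as the viability read-out after 40 hours of compound treatment of human neuroblastoma SK-N-SH cells. Concentration-response data, scaled between DMSO and 100 uM tamoxifen, gave AC50 values by standard Hill modeling.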

[19] = biological target: Thyroid hormone receptor beta (Homo sapiens) (UniProt P10828); test: qHTS assay for small molecule agonists of thyroid hormone receptor beta signaling (AID 588545; calls by dose curve;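 note: 0% = DMSO only and 100% = 10 nM T3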)
In short: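 TR-UAS-bla-GripTite HEK 293 cells in medium with 2% charcoal/dextran FBS, 0.1 mM NEAA and 1 mM sodium pyruvate were treated with titrated compounds for 18 hrs at 37 C. Beta-lactamase reporter was read with CCF4 dye (ex 405, em 460/530 nm); EC50 from Hill fits.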

[20] = qHTS assay for environmental chemicals that activate the Aryl hydrocarbon Receptor (AhR) signaling pathway (AID 651777); settings: 1A2-DRE human hepatoma cells, luciferase, 24 h; activation: stronger effect = higher value; note: % of control where 0% means no effect; nearly all actives have a fitted effect of over 15% in size
In short: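 Following a 24 hr incubation with test chemicals at 37 C and 5% CO2, 1A2-DRE human hepatoma cells received One-Glo reagent; after 30 min at room temperature, luciferase output reflected CYP1A2 induction via AhR.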

Chain of Nuclear receptor ROR-gamma (Homo sapiens) (P51449 whole entry, looked up): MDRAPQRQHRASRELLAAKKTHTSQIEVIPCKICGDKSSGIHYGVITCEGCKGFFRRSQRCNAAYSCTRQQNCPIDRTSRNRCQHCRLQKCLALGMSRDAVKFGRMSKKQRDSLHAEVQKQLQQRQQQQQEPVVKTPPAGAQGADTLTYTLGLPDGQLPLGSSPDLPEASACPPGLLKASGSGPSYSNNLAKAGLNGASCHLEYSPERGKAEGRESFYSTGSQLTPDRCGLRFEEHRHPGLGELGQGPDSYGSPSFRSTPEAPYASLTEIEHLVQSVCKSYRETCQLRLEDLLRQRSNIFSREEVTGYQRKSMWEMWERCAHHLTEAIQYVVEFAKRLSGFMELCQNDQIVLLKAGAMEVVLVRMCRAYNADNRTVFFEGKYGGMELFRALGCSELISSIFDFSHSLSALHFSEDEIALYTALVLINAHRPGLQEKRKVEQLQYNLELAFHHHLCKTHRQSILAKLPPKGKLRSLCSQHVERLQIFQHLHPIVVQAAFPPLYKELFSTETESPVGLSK
Chain of Retinoic acid receptor RXR-alpha (Homo sapiens) (P19793 whole entry, looked up): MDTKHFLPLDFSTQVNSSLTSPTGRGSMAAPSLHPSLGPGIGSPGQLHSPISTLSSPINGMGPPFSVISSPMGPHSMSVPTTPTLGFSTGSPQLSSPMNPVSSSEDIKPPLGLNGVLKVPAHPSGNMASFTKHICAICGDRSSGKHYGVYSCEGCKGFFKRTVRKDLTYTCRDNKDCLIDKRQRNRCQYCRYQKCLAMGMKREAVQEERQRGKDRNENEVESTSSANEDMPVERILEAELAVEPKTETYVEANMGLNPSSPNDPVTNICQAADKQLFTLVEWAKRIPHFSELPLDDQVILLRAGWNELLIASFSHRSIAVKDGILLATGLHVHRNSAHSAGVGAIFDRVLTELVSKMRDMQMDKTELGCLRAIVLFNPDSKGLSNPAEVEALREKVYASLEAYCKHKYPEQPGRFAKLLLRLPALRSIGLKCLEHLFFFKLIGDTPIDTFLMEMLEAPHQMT
Chain of Cytochrome P450 3A4 (Homo sapiens) (P08684 whole entry, looked up): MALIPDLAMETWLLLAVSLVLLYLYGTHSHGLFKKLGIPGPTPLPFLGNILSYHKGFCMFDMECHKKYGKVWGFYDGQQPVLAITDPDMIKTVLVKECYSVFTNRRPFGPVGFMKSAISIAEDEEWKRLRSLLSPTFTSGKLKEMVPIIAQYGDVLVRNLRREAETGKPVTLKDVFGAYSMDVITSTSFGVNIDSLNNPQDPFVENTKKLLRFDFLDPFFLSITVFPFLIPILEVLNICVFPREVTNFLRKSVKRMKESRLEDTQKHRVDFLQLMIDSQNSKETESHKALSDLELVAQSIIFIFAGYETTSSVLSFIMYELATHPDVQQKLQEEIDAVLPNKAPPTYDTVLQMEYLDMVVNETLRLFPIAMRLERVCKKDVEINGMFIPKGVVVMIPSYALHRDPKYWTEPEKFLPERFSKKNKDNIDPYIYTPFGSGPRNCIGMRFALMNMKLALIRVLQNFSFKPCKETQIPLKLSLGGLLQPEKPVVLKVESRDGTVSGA
Chain of Voltage-gated inwardly rectifying potassium channel KCNH2 (Homo sapiens) (Q12809 whole entry, looked up): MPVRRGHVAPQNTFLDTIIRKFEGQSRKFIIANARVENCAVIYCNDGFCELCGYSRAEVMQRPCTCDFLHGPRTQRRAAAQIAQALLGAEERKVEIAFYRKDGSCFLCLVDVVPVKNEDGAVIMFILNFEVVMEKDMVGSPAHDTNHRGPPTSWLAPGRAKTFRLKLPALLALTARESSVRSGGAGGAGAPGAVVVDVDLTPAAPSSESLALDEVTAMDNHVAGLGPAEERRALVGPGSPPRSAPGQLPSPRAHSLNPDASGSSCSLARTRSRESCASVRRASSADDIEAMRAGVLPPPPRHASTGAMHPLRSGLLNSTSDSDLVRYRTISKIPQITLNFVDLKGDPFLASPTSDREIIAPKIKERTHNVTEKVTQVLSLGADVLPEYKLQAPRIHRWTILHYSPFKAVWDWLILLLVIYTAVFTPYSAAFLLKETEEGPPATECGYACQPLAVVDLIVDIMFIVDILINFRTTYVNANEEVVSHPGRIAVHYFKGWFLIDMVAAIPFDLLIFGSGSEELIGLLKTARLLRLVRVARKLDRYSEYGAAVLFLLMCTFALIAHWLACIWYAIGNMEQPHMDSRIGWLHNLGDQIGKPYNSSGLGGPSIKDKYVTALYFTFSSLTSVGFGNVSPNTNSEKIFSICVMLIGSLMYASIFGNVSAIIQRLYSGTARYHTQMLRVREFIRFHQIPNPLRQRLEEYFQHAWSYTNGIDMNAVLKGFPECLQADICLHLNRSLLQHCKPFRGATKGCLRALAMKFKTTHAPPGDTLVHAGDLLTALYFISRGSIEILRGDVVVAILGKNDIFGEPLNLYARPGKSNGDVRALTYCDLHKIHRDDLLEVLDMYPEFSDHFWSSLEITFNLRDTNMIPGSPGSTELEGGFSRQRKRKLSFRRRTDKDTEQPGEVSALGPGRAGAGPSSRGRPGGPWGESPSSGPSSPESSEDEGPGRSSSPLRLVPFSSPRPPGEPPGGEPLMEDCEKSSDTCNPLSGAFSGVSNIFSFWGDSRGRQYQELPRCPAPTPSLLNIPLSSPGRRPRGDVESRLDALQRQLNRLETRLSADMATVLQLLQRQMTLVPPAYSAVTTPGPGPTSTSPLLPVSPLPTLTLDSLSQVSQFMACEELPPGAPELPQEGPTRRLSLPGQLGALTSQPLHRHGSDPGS
Chain of Thyroid hormone receptor beta (Homo sapiens) (P10828 whole entry, looked up): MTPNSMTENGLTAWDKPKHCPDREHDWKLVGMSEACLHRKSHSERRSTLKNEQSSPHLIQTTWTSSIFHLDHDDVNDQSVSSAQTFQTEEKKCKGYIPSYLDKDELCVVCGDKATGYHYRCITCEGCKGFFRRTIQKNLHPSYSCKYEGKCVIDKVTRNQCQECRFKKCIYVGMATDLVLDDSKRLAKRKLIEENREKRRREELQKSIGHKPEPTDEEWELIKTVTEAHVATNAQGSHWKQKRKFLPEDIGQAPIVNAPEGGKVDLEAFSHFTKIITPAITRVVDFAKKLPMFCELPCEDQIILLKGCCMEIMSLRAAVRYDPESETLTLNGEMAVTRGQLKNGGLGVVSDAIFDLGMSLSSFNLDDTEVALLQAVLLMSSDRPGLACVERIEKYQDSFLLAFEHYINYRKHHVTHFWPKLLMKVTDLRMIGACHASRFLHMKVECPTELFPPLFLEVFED

O=C(O)C(Br)Br
-1.1%: max response [11]
inactive: outcome [1] | outcome [2] | Potency [3] | Potency [4] | Potency [5] | Potency [6] | Potency [7] | Potency [8] | Potency [9] | Potency [10] | outcome [12] | max response [14] 6.61% | Potency [15] | Potency [16] | Potency [17]
-1.6%: max response [13]

C=CC(=O)OCC(C)C
4.12%: max response [13]
inactive: Potency [18] > 92 µM | outcome [1] | Potency [3] | Potency [4] | Potency [5] | Potency [6] | Potency [7] | Potency [8] | Potency [9] | Potency [10] | outcome [12] | Potency [19] | max response [14] 5.4% | Potency [15] | activation [20] 0.0769% | Potency [16] | Potency [17]
-3.12%: max response [11]

C=CC(=O)OCCO
-8.13%: max response [11]
active: Potency [7] 50.1 µM
inactive: outcome [1] | outcome [2] | Potency [3] | Potency [4] | outcome [12] | Potency [19] | max response [14] 11.3% | Potency [15] | Potency [17]
-12.5%: max response [13]

O=[N+]([O-])c1cc(Cl)c(Cl)c(Cl)c1
-6.59%: max response [13]
inactive: Potency [18] > 92 µM | outcome [1] | outcome [2] | Potency [3] | Potency [4] | Potency [5] | Potency [6] | Potency [7] | Potency [8] | Potency [9] | Potency [10] | outcome [12] | Potency [19] | max response [14] -5.05% | Potency [15] | activation [20] 0.049% | Potency [16] | Potency [17]
9.3%: max response [11]

CCCCC(CC)COC(=O)c1ccc(C(=O)OCC(CC)CCCC)c(C(=O)OCC(CC)CCCC)c1 (configuration not stated)
-7.98%: max response [13]
inactive: Potency [18] > 92 µM | outcome [1] | outcome [2] | Potency [3] | Potency [4] | Potency [5] | Potency [7] | Potency [8] | Potency [9] | Potency [10] | outcome [12] | Potency [19] | max response [14] 5.41% | Potency [15] | activation [20] -0.0808% | Potency [16] | Potency [17]
-8.52%: max response [11]

CCCCOCC1CO1 (configuration not stated)
5.09%: max response [11]
inactive: Potency [18] > 92 µM | outcome [1] | Potency [3] | Potency [4] | Potency [5] | Potency [6] | Potency [7] | Potency [8] | Potency [9] | Potency [10] | outcome [12] | Potency [19] | max response [14] 20.3% | Potency [15] | Potency [16] | Potency [17]
12.9%: max response [13]

O=C(O)C(Br)CBr (configuration not stated)
10.3%: max response [11]
inactive: Potency [18] > 92 µM | outcome [1] | outcome [2] | Potency [3] | Potency [4] | Potency [6] | Potency [7] | Potency [8] | Potency [9] | Potency [10] | outcome [12] | Potency [19] | Potency [15] | activation [20] 2.43% | Potency [16] | Potency [17]
